GRK2 aptamer HTS = blocks RNA aptamer binding to human GRK2; P25098; bead flow cytometry, FAM-aptamer displacement from GRK2; inhibition of aptamer binding, % at 10 µM; 0.59% of 330,000 active;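 active = inhibition of aptamer binding above 40%, roughly 3 SD of noise, on plates passing a quality check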;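 also: median bead fluorescence of bound FAM aptamer so fluorescent compounds give negative values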
Yeast superoxide = lowers age-related superoxide in aged yeast cells; AID 2690; 0.18% of 330,000 active; S. cerevisiae aged cells, superoxide DHE fluorescence; stronger effect = lower value; superoxide response (% of plate mean), % at 10 µM;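 active = superoxide response under a set limit, about three screen SD below normal, cut at about 65% in these data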;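 also: yeast aged for seven days with compound at 30 °C before DHE staining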
Efflux pump inh = blocks antifungal efflux pumps in multiplex yeast assay | 0.44% of 330,000 active | S. cerevisiae Candida pump triplex, Nile Red efflux | inhibition, % at 10 µM | AID 485275;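 active = plate passing quality check with inhibition over a set limit, or well fluorescence over plate mean plus 4 SD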;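 also: Nile Red retained in pooled yeast measured as flow cytometry median fluorescence; higher means more Nile Red kept so more efflux inhibition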
ATG4B inhibitor = inhibitors of human ATG4B cysteine protease | Q9Y4P1 | inhibition, % at 8.33 µM | 0.51% of 340,000 active | ATG4B cleavage of LC3-PLA2, NBD-HPC fluorescence, 1 h; in the data active = inhibition above about 40%
Target sequence (Q9Y4P1 whole entry, looked up): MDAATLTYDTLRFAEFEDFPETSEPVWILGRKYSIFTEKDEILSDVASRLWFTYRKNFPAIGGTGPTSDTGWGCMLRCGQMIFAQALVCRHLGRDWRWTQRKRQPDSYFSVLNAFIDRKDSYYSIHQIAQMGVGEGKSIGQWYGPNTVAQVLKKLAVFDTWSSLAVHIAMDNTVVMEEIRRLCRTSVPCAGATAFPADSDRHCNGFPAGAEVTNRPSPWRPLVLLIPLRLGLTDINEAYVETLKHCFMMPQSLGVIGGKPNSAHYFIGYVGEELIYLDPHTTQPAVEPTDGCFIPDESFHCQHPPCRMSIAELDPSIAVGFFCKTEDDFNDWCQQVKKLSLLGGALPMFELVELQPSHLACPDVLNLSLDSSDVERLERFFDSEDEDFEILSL
Yeast cmpd fluor = flagged as fluorescent in efflux inhibitor counter-screen | shares compounds with Efflux pump inh | S. cerevisiae AD/pABC3, compound fluorescence, flow cytometry | fluorescence ratio to DMSO, % at 10 µM | 4% of 1,700 active;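 active = fluorescence ratio to DMSO above its plate's cutoff, the plate mean ratio plus 5 SD, cut at about 210% in these data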;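 also: unstained yeast with no Nile Red so the signal is compound autofluorescence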
CaMdr1 efflux inh = Candida Mdr1 efflux pump inhibition; AID 588518; 1% of 1,700 active; S. cerevisiae AD/CaMDR1, Nile Red efflux, flow cytometry; inhibition, % at 10 µM; shares compounds with Efflux pump inh; in the data active = inhibition above about 26%;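 also: higher means more Nile Red retained so more efflux inhibition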
Cdr2 pump inh = blocks the Candida albicans Cdr2 efflux pump in yeast; S. cerevisiae AD/CaCDR2, Nile Red retention, flow cytometry; 4% of 1,700 active; AID 588520; shares compounds with Efflux pump inh; Nile Red retention ratio vs DMSO, % at 10 µM; in the data active = Nile Red retention ratio vs DMSO above about 190%;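 also: higher ratio means more blocking of Cdr2 efflux of the dye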
Cdr1 pump inh = inhibitors of Candida albicans Cdr1 efflux pump; shares compounds with Efflux pump inh; S. cerevisiae AD/CaCDR1, Nile Red efflux, flow cytometry; inhibition, % at 10 µM; 1% of 1,700 active;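 active = inhibition above the screen-wide mean plus twice its standard deviation, cut at about 32% in these data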
A number is an active result; . = inactive; / = no result given; + = active, no number. An excerpt weighted towards active compounds, which were near 1.6% of everything screened.

SMILES	GRK2 aptamer HTS	Yeast superoxide	Efflux pump inh	ATG4B inhibitor	Yeast cmpd fluor	CaMdr1 efflux inh	Cdr2 pump inh	Cdr1 pump inh
Cc1occc1C(=O)NNC(=O)c1ccccc1F	.	.	1.1	.	.	.	.	.
C(COC1CC2CC1C1C2CC2OC21)OC1CC2CC1C1C2CC2OC21 (configuration not stated)	/	/	/	.	/	/	/	/
CCOc1ccc(N(C(=O)c2ccc3c(c2)OCO3)C2C=CS(=O)(=O)C2)cc1 (configuration not stated)	.	.	.	.	/	/	/	/
N#CCCn1cc(/C=N/O)c(-c2ccc(Cl)cc2)n1	.	.	6.7	.	.	.	.	.
COC(=O)c1ccccc1SC(CC(=O)c1ccccc1)c1ccc(F)cc1 (configuration not stated)	.	.	.	.	/	/	/	/
Cc1cc(N)n(-c2cc(C)c3ccccc3n2)n1	.	.	.	.	/	/	/	/
Cc1ccc(CC(NC(=O)c2ccccc2)C(=O)NC(C)C(=O)O)cc1 (configuration not stated)	.	.	1.5	.	.	.	.	.
COc1ccc(N2CCN(CCCNC(=O)C(=O)c3c(C)n(C)c4ccccc34)CC2)cc1	.	.	.	.	/	/	/	/
C=CCC[C@@H](Cc1ccc(F)cc1)C(=O)OC[C@@H](NC(=O)[C@@H](CC=C)CC(=O)N(CCO)Cc1ccccc1)c1ccccc1	.	.	.	.	/	/	/	/
CC(C)Cn1nc(C(=O)Nc2nnc(C3CC3)s2)c2ccccc2c1=O	.	.	0.9	.	.	.	.	.
COc1ccc(-c2sc3cc4c(cc3c2-c2ccc(OCCN3CCCCC3)cc2)OCO4)cc1	.	.	.	.	.	.	.	.
O=C(/C=C/c1cccs1)N1CCC2(CC1)Oc1ccc(F)cc1C(=O)C21CC(c2ccccc2)=NO1 (configuration not stated)	.	.	0.6	.	.	.	.	.
CCCCc1ccc(-c2csc(/C(C#N)=C\c3ccco3)n2)cc1	.	.	0.6	.	.	.	.	.
Cc1ccc(CNC(=O)CN2C(=O)NC(C)(c3ccc(Cl)cc3)C2=O)cc1 (configuration not stated)	.	.	.	.	/	/	/	/
COc1ccccc1CNC(=O)C1CCN(S(=O)(=O)c2ccc3c(c2)C(C)(C)C(=O)N3C)CC1	.	.	.	.	/	/	/	/
OC(CNC1CCCC1)COc1ccccc1Br (configuration not stated)	.	.	.	.	/	/	/	/
OCCN1CCN(CC/C=C2/c3ccccc3Sc3ccc(C(F)(F)F)cc32)CC1	.	.	.	.	.	.	.	.
COc1cc(OC)cc(C(=O)Nc2sc3c(c2C(N)=O)CCC3)c1	.	.	1.4	.	.	.	.	.
O=C(O)Cc1cn(Cc2cccc(Cl)c2)c2ccccc12	.	.	.	.	/	/	/	/
COc1ccc(S(=O)(=O)Nc2ccc3c(c2)N(C(C)=O)CCC3)cc1OC	.	.	1.0	.	.	.	.	.
CC(C)CCN1CCN(Cc2cnc(N3CCCC3)s2)CC1CCO (configuration not stated)	.	.	.	.	/	/	/	/
CC1CCCN(C(=O)CNC(=O)c2ccco2)C1 (configuration not stated)	.	.	.	.	/	/	/	/
CCC(=O)N(C)CCc1cc2c(c(OC)c1/C=N/NC(=O)[C@H]1C[C@@H]1c1ccccc1)OCO2	.	.	3.5	.	.	.	.	.
CCc1ccc(-n2c(=O)c3ccccc3n(CC(=O)NCc3ccco3)c2=O)cc1	.	.	0.8	.	.	.	.	.
COc1ccc2[nH]c3c(C)c4ccncc4c(C)c3c2c1	.	.	2.8	.	.	.	.	.
SMILES	GRK2 aptamer HTS	Yeast superoxide	Efflux pump inh	ATG4B inhibitor	Yeast cmpd fluor	CaMdr1 efflux inh	Cdr2 pump inh	Cdr1 pump inh
COc1cccc(C(CNC(=O)c2ccc(Cl)c(S(=O)(=O)N3CCCC3)c2)N(C)C)c1 (configuration not stated)	.	.	.	.	/	/	/	/
CCOCCCn1c(=N)c(S(=O)(=O)c2ccc(C)cc2)cc2c(=O)n3cc(C)ccc3nc21	.	.	1.2	.	.	.	.	.
COc1c(N2C[C@@H]3CCCN[C@@H]3C2)c(F)cc2c(=O)c(C(=O)O)cn(C3CC3)c12	.	.	.	.	/	/	/	/
COc1ccc(NC(=S)N2CCN(C(=O)c3ccccc3)CC2)cc1	.	.	.	.	/	/	/	/
CCN(CC)C(=O)c1ccc2c(c1)nnn2C	.	.	.	.	/	/	/	/
CN(C)c1ccc(/C=C2\SC(=S)N(Nc3ncc(C(F)(F)F)cc3Cl)C2=O)cc1	.	.	1.2	.	+	.	236.9	.
CCN(CC)c1ccc(/C=C/c2cccc[n+]2C)c(OC)c1	.	.	20.6	.	+	.	.	.
O=C(CN1CCN(Cc2ccccc2Cl)CC1)N=Nc1c(O)[nH]c2ccccc12	.	.	13	.	.	.	.	.
CCOc1ccccc1N1CC(C(=O)Nc2cc(Cl)ccc2C)CC1=O (configuration not stated)	.	.	.	.	/	/	/	/
N#CCCn1cc(/C=N/O)c(-c2ccc(-c3ccccc3)cc2)n1	.	.	.	.	/	/	/	/
C=CCNC(=S)NNC(=O)COc1ccc(Cl)cc1Cl	.	.	15.2	.	.	.	.	.
O=C(CO/N=C/c1cccc([N+](=O)[O-])c1)NC1CCCCC1	.	.	8.3	.	.	.	.	.
CC1Cc2cc(S(=O)(=O)NCc3ccccc3)ccc2N1C(=O)C1CCC1 (configuration not stated)	.	.	.	.	.	.	.	.
CCc1ccccc1NC(=O)COc1ccc(C(=S)N2CCCC2)cc1	.	.	.	.	/	/	/	/
CCSc1cc(N2CCCC2)nc(-c2ccc(F)cc2)n1	.	.	.	.	.	.	.	.
CC(=O)N1NC(=Nc2ccccc2)SC1(C)C	.	.	.	.	/	/	/	/
COc1ccc2nc(NC(=O)c3ccoc3C)sc2c1	.	.	7.5	.	.	.	.	.
Cc1noc(C)c1C(=O)N1CCC2(CC1)Oc1ccc(F)cc1C(=O)C21CC(c2ccc(Cl)cc2)=NO1 (configuration not stated)	.	.	6.4	.	.	.	.	.
COc1ccc(CCNCC(O)c2ccccc2)cc1 (configuration not stated)	.	.	.	.	/	/	/	/
O=C(CCN1CCN(c2ccccc2)CC1)NNC(=S)Nc1ccccc1Cl	.	.	.	.	/	/	/	/
O=C(NC1CCSc2ccccc21)c1cccc(Br)c1 (configuration not stated)	.	.	.	.	/	/	/	/
COc1ccc(Cl)cc1S(=O)(=O)N1CCN=C1Cc1ccccc1	.	.	.	.	/	/	/	/
